The target in experiment [1] is T1, Aurora kinase A (Homo sapiens) (UniProt O14965).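 Also: values are mean percent inhibition.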
T1 sequence (whole entry): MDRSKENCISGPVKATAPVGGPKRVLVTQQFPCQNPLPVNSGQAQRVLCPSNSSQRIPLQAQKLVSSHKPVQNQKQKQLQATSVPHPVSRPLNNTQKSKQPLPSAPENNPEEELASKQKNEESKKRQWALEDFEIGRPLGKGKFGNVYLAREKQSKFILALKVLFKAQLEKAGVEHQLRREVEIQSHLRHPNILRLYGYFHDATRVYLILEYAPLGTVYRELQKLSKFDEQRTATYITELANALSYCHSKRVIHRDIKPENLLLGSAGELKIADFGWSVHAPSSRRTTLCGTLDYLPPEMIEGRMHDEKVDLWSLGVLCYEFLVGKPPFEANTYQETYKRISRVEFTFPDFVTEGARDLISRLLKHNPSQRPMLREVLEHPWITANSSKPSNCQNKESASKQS
The conditions noted are these: at 1 µM.

Experiment [2] deals with Aurora kinase B (Homo sapiens) (UniProt Q96GD4). The conditions noted are these: at 0.1 µM.
Aurora kinase B (Homo sapiens), sequence (Q96GD4 whole entry): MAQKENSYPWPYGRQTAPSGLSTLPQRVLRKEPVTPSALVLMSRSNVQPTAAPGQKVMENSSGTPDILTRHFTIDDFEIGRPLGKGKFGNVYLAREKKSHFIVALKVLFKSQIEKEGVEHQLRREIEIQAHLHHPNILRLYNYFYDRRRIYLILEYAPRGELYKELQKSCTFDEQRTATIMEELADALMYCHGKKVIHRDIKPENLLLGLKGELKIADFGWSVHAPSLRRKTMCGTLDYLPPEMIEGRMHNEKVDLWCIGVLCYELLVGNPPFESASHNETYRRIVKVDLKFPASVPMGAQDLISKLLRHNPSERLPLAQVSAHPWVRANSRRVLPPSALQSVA
The target is the same in experiment [3]. Conditions: at 1 µM.
In experiment [4] the target is T2, Aurora kinase C (Homo sapiens) (UniProt Q9UQB9).
T2 sequence (whole entry): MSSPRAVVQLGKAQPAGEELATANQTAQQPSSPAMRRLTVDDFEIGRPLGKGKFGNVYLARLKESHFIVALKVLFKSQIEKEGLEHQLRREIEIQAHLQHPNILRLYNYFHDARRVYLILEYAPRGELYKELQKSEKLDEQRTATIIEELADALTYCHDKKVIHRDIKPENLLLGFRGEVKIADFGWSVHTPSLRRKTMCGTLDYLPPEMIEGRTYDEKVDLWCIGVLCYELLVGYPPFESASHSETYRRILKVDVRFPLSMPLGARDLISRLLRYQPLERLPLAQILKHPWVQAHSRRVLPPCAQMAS
The conditions noted are these: at 0.1 µM.

For experiment [5], the target named is T2, Aurora kinase C (Homo sapiens). The conditions noted are these: at 1 µM.
In experiment [6] the target is Serine/threonine-protein kinase 10 (Homo sapiens) (UniProt O94804). The conditions noted are these: at 0.1 µM.
Serine/threonine-protein kinase 10 (Homo sapiens), sequence (O94804 whole entry, looked up): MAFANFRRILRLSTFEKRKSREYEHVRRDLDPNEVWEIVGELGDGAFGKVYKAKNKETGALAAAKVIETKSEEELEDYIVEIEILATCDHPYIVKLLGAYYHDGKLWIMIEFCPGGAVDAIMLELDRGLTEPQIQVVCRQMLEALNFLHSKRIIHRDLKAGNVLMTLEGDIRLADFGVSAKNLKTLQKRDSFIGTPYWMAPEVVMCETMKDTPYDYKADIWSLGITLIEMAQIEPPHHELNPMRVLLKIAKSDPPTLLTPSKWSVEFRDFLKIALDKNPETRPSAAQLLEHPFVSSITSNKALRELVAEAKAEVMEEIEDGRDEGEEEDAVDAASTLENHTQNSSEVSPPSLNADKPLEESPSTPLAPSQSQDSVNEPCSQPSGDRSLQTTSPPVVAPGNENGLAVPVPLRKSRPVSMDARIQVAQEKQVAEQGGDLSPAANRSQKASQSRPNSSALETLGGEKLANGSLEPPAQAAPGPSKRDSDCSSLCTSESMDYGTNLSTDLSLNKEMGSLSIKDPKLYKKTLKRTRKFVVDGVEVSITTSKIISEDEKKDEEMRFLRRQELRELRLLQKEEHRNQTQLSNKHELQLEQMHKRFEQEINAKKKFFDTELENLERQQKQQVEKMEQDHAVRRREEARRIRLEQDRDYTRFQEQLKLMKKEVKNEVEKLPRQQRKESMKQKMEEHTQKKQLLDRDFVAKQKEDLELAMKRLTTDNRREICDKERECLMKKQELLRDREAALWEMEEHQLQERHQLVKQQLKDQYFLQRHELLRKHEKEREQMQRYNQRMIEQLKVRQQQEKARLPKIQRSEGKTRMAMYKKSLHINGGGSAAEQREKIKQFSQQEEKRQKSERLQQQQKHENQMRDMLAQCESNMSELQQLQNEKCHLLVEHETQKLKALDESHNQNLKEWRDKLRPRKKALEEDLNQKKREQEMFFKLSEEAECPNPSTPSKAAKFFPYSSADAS
The target is the same in experiment [7]. Conditions: at 1 µM.
Experiment [8] has as its target T3, Mitogen-activated protein kinase kinase kinase kinase 2 (Homo sapiens) (UniProt Q12851).
T3 sequence (whole entry): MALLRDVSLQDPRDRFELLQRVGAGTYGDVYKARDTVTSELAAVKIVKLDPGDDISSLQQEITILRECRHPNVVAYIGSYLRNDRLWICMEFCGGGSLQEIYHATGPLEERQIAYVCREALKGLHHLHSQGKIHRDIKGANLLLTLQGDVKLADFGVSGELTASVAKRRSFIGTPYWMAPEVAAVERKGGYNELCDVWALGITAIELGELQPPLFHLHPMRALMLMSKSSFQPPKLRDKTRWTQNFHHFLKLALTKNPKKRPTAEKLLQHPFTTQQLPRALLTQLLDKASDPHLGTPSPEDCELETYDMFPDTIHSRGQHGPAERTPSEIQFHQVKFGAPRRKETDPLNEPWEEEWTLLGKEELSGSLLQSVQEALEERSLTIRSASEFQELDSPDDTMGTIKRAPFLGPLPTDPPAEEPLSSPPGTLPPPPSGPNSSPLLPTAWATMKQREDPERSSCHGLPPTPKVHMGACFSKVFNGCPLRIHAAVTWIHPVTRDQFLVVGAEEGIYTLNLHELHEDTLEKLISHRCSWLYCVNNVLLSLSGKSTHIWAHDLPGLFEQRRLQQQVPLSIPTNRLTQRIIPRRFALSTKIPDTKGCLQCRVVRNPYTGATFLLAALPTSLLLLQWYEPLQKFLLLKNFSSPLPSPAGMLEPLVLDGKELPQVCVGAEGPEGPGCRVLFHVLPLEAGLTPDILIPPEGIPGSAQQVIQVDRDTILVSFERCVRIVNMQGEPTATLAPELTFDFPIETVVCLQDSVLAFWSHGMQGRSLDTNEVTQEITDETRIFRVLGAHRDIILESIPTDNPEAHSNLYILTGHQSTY
Conditions: at 0.1 µM.

In experiment [9] the target is T3, Mitogen-activated protein kinase kinase kinase kinase 2 (Homo sapiens). Conditions: at 1 µM.
Experiment [10] addresses Mitogen-activated protein kinase kinase kinase kinase 4 (Homo sapiens) (UniProt O95819). The conditions noted are these: at 0.1 µM.
Experiment [11] shares this target. Conditions: at 1 µM.
The target of experiment [12] is Dual specificity mitogen-activated protein kinase kinase 1 (Homo sapiens) (UniProt Q02750). The conditions noted are these: at 0.1 µM.
Dual specificity mitogen-activated protein kinase kinase 1 (Homo sapiens), sequence (Q02750 whole entry): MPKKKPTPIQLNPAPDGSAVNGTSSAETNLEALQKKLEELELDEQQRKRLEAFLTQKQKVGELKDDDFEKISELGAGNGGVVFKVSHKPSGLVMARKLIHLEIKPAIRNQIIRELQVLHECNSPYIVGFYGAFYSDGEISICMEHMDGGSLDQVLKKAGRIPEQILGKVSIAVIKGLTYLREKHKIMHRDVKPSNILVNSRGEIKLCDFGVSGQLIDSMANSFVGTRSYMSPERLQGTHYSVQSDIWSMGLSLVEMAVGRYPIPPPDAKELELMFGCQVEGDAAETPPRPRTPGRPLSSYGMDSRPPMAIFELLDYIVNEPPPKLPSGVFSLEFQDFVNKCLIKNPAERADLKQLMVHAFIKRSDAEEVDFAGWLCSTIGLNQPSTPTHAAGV
Experiment [13] has the same target. Conditions: at 1 µM.
Experiment [14] concerns the target Misshapen-like kinase 1 (Homo sapiens) (UniProt Q8N4C8). Conditions: at 0.1 µM.
The target is the same in experiment [15]. The conditions noted are these: at 1 µM.
Experiment [16] concerns the target T4, Serine/threonine-protein kinase 4 (Homo sapiens) (UniProt Q13043).
T4 sequence (whole entry): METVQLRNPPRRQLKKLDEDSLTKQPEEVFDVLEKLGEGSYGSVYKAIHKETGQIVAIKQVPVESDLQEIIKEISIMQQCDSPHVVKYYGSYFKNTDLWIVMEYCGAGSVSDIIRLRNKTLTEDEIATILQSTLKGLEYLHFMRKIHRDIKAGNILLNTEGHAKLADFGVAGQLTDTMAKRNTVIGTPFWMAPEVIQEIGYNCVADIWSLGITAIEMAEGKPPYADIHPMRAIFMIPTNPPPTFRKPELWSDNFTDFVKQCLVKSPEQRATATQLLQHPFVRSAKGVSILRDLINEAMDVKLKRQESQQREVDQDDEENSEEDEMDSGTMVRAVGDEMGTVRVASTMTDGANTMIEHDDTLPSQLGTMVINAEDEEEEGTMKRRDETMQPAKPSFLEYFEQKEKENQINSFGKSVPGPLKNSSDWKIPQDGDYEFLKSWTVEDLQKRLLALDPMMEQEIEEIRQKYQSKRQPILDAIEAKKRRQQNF
Conditions: at 0.1 µM.

Experiment [17] has as its target T4, Serine/threonine-protein kinase 4 (Homo sapiens). Conditions: at 1 µM.
Experiment [18] concerns the target T5, Serine/threonine-protein kinase 3 (Homo sapiens) (UniProt Q13188).
T5 sequence (whole entry): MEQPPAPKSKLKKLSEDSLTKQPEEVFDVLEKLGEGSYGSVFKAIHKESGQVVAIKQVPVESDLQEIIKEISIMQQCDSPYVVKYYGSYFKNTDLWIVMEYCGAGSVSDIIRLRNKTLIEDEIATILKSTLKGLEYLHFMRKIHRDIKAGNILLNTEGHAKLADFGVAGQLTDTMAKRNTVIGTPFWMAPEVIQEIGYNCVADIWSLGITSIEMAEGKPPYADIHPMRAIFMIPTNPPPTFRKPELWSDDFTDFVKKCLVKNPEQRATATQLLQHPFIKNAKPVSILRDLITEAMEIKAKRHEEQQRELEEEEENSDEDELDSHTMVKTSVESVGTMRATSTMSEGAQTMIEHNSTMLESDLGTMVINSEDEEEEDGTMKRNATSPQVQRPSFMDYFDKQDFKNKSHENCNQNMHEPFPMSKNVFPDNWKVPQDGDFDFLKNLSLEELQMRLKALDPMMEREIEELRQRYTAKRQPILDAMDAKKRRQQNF
Conditions: at 0.1 µM.

Experiment [19] has as its target T5, Serine/threonine-protein kinase 3 (Homo sapiens). Conditions: at 1 µM.
For experiment [20], the target named is Serine/threonine-protein kinase 26 (Homo sapiens) (UniProt Q9P289). The conditions noted are these: at 0.1 µM.
Serine/threonine-protein kinase 26 (Homo sapiens), sequence (Q9P289 2-416 limits assumed): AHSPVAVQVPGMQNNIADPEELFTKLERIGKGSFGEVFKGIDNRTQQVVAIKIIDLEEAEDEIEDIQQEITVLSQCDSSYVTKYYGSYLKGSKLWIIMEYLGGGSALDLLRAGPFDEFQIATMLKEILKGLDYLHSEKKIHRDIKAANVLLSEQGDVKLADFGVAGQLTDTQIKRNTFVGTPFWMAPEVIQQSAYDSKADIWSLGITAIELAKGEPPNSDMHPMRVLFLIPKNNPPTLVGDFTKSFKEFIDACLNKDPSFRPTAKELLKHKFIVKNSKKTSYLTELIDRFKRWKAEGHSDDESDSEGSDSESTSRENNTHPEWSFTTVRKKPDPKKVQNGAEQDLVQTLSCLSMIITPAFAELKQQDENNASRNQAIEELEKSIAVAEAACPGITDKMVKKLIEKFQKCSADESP

Misshapen-like kinase 1 (Homo sapiens), sequence (Q8N4C8 whole entry, looked up): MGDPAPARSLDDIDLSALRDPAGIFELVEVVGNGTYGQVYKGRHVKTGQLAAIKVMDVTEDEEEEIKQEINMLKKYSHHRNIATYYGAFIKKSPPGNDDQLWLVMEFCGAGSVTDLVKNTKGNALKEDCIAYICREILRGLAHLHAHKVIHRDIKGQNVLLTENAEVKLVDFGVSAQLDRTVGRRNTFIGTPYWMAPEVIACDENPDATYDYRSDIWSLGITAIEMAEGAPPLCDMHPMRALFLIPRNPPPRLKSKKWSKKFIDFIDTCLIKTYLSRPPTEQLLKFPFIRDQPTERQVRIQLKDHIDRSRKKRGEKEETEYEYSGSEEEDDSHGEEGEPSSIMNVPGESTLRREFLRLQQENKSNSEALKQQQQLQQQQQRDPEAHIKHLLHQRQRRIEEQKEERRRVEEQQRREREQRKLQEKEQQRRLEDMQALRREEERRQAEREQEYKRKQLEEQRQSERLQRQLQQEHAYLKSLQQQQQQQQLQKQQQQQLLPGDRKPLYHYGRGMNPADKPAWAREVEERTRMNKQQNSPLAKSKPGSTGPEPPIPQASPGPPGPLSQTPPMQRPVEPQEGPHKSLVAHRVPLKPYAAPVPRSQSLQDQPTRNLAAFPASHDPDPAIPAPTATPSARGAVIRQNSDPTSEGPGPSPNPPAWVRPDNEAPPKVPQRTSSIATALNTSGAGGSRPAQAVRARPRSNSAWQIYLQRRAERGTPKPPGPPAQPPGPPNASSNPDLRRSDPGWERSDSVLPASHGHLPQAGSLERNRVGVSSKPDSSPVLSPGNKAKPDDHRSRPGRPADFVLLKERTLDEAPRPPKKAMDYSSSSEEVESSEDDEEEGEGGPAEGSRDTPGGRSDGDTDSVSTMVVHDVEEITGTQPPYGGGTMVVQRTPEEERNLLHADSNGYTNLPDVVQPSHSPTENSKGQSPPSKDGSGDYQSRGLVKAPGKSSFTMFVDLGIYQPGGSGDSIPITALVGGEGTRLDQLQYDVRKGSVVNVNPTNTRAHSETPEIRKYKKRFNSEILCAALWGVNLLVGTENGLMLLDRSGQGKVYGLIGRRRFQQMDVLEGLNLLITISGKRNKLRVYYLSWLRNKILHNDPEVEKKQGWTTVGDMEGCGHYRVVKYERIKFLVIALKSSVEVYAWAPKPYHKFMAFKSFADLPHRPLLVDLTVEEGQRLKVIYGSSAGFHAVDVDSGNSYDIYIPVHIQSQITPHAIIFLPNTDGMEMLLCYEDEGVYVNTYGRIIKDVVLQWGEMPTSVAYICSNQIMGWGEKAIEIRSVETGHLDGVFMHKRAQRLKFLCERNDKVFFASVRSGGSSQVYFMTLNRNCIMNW
Mitogen-activated protein kinase kinase kinase kinase 4 (Homo sapiens), sequence (O95819 2-1239 limits assumed): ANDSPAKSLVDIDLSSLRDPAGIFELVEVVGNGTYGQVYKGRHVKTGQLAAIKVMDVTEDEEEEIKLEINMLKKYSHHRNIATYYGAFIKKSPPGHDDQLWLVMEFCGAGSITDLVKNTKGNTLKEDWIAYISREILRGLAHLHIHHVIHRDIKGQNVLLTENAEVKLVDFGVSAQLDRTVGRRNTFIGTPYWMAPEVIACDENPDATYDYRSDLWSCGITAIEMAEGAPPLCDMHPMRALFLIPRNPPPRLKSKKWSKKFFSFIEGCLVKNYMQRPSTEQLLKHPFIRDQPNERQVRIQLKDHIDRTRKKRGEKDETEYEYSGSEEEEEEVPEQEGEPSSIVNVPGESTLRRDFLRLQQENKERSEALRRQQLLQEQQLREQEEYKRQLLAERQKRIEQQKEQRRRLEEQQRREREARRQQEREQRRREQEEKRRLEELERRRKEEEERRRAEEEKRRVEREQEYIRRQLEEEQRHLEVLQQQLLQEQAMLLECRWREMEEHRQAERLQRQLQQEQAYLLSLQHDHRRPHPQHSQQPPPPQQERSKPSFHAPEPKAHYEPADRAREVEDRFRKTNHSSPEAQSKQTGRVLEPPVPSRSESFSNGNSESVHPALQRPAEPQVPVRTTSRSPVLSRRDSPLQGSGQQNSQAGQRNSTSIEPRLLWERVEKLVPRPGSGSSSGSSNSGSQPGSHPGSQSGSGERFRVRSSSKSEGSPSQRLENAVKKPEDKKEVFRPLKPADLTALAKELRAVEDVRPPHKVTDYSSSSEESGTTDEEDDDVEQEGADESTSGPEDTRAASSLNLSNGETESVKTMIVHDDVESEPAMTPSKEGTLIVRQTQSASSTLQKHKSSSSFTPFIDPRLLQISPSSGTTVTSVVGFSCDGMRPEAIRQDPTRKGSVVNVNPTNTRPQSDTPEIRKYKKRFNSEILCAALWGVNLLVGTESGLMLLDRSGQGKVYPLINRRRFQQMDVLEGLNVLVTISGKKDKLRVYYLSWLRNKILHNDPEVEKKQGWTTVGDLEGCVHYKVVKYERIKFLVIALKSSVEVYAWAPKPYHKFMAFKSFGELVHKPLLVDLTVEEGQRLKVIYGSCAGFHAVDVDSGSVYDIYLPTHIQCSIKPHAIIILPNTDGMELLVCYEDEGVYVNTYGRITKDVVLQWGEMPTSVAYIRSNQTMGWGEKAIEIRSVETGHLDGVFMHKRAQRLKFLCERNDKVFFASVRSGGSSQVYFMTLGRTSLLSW

As usually defined, the inhibition is the change of the read-out against control, counted positive when it falls. Regarding `COC(=O)c1ccc2c(c1)C(=Cc1cc(Br)c(O)c(Br)c1)C(=O)N2`, the inhibition was 80.4% in experiment [1]; 2.96% in [2]; 8.43% in [3]; -0.01% in experiment [4]; 15.2% in experiment [5]; 6.1% in experiment [6]. Moreover, the inhibition came out at 10.6% in [7]; 1.53% in experiment [8]; 4.06% in [9]; 45.5% in [10]; 84.7% in [11]; 3.31% in experiment [12]. Moreover, the inhibition came to 5.79% in experiment [13]; 26.4% in experiment [14]; 75.2% in experiment [15]; 3.54% in experiment [16]; 19% in experiment [17]; 4.78% in [18]. The inhibition was 19.5% in [19] and 1.49% in experiment [20].

Turning to `CS(=O)(=O)CCNCc1nc(-c2ccc3ncnc(Nc4ccc(OCc5cccc(C(F)(F)F)c5)cc4)c3c2)cs1`, the inhibition in experiment [1] was 2.26%; in experiment [2], 4.85%; in [3] it was 6.3%; in experiment [4] it was 5.42%; in experiment [5], 5.59%; in experiment [6] it was 6.68%. Further, the inhibition is 10% in experiment [7]; -0.19% in experiment [8]; 3.96% in experiment [9]; 1.73% in experiment [10]; 3.34% in experiment [11]; 1.13% in experiment [12]. The inhibition in experiment [13] was determined as 0.13%; in experiment [14], 2.9%; in experiment [15], 4.39%; in [16], 3.31%; in experiment [17], 6.13%; in [18], 4.17%. For the same compound, the values for the inhibition in experiment [19] and in experiment [20] were 6.28% and -0.02%, respectively.

On to `C[C@@H](Oc1cc(-n2cnc3ccc(OCC4CCN(C)CC4)cc32)sc1C(N)=O)c1ccccc1C(F)(F)F`, for which the inhibition in experiment [1] was -0.47%; in [2], -2.46%; in experiment [3] it was 2.14%; in [4], -1.94%; in experiment [5], 0.8%; in [6], 64.5%. Further, the inhibition in [7] was 90.5%; in experiment [8], 1.86%; in [9] it was 12.1%; in experiment [10], -0.3%; in experiment [11], 1.19%; in experiment [12], -0.27%. Further, the inhibition in experiment [13] turned out to be 0.01%; in experiment [14], 0.08%; in experiment [15], 0.43%; in experiment [16] it was 29.1%; in [17], 74.7%; in [18], 11.4%. Also, the inhibition in experiment [19] worked out at 56.7%.

In the case of `ON=C1CCc2cc(-c3nc(C4CCNCC4)[nH]c3-c3ccncc3)ccc21`, the inhibition in experiment [1] was 2.73%; in experiment [2] it was 0.1%; in experiment [3] it was 3.15%; in [4], -0.7%; in experiment [5], 10.1%; in experiment [6], 19.7%. Further, the inhibition was 63.6% in experiment [7]; 1.74% in experiment [8]; 4.29% in experiment [9]; 3.95% in experiment [10]; 21.5% in experiment [11]; 0.2% in [12]. The inhibition in experiment [13] is 2.1%; in [14] it was 4.01%; in experiment [15], 18.4%; in experiment [16], 2.4%; in experiment [17], 3.87%; in experiment [18], 1.63%. Besides, the figures for the inhibition in [19] and in experiment [20] were 2.8% and 0.5%, respectively.

On to `c1ccc(Nc2ncc(-c3ccccc3)o2)cc1`, for which the inhibition was 15.2% in experiment [1]; 3.84% in [2]; 10.3% in experiment [3]; 0.81% in experiment [4]; 16% in experiment [5]; 3.84% in experiment [6]. Also, the inhibition came to 9.44% in experiment [7]; 1.03% in experiment [8]; 5.7% in [9]; 5.9% in [10]; 25.9% in experiment [11]; 5.07% in experiment [12]. Moreover, the inhibition in [13] came to 4.19%; in experiment [14], 6.17%; in experiment [15] it was 19%; in experiment [16] it was 2.36%; in experiment [17], 4.87%; in [18] it was 4.89%. In addition, the inhibition is 6.36% in [19] and -1.38% in experiment [20].

For `Cc1ccc(Nc2ccnc(Nc3cccc(C(N)=O)c3)n2)cc1O`, the inhibition in experiment [1] was determined as 73.4%; in experiment [2], 6.44%; in experiment [3] it was 42.6%; in [4], 8.25%; in experiment [5], 85.4%; in experiment [6], 7.05%. The inhibition in [7] is 38.9%; in experiment [8], 2.07%; in [9], 8.97%; in experiment [10], 6.53%; in experiment [11] it was 28.9%; in experiment [12], 4.22%. The inhibition in [13] was 4.94%; in experiment [14], 6.27%; in experiment [15] it was 22%; in experiment [16], 5.18%; in experiment [17], 12.2%; in experiment [18], 4.59%. Moreover, the inhibition worked out at 10.1% in experiment [19] and 0.27% in experiment [20].

As to `Cc1ccc2c(-c3ccnc(Nc4cccc(C(F)(F)F)c4)n3)c(-c3ccccc3)nn2n1`, the inhibition in [1] amounted to 6.06%; in experiment [2], 5.03%; in experiment [3], 7.6%; in [4], 3.89%; in [5], 9.67%; in [6] it was 8.49%. Moreover, the inhibition in [7] was 11.5%; in [8], -0.05%; in [9] it was 9.38%; in experiment [10] it was 7.07%; in experiment [11], 46.8%; in [12], 5.35%. The inhibition in experiment [13] was found to be 7.59%; in experiment [14], 8.79%; in experiment [15], 38.2%; in experiment [16], 3.51%; in experiment [17], 7.31%; in experiment [18] it was 5.68%. In addition, the inhibition came out at 6.69% in experiment [19] and 0.2% in [20].

The record behind these values is ChEMBL document CHEMBL1961873, “Compounds: GSK PKIS; Assays: Nanosyn kinase panel” (2012).
